Compound activity deposited in PubChem by Sanford-Burnham Center for Chemical Genomics.
CYP2C9 activ – human CYP2C9 activators, primary screen, biochemical, luminescence. activation factor at 5 µM. Cytochrome P450 2C9 (Homo sapiens), P11712. recombinant CYP2C9, luciferin-H conversion; hits give high values; factor 1 = untreated enzyme, 0 = blocked. hit rate 1.4% among 96,000. AID 1024, 2008;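 active = activation factor of 2 or more for CYP2C9 at a 5 µM dose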;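 note: 0 = sulfaphenazole-blocked wells and 1 = vehicle-only wells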
CYP2C19 inh – blockers of cytochrome P450 2C19 activity – biochemical, luminescence, ADME assay, primary screen; inhibition, % at 5 µM; hit rate 21% among 96,000; P33261; CYP2C19 Supersomes, luciferin-H EGE luminescence, 30 min;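 active = CYP2C19 inhibition above a set limit at 5 µM in the primary screen, cut at about 50% in these data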;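 note: plate controls were negative control wells for no effect and 2.5 mM tranylcypromine positive control for full effect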
Target sequence (P33261 whole entry, looked up): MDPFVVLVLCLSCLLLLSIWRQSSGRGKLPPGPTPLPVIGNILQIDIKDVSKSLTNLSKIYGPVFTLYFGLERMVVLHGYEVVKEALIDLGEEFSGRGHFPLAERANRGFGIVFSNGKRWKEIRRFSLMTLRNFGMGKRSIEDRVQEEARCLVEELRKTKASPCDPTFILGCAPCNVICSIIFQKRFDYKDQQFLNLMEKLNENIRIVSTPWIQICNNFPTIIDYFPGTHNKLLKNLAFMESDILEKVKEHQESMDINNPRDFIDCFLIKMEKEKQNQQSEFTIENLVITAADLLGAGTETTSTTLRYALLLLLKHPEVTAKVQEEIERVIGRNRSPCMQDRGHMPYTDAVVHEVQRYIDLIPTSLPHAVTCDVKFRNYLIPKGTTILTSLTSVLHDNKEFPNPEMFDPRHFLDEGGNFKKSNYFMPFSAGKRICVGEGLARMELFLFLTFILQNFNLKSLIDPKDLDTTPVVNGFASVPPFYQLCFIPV
CYP2C9 inh – blockers of cytochrome P450 2C9 activity – biochemical, luminescence, ADME assay, primary screen; CYP2C9 Supersomes, luciferin-H conversion; inhibition, % at 5 µM; hit rate 20% among 96,000;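 active = blocking of liver enzyme CYP2C9 beyond about 50% at 5 µM, limit read from the data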
PLAP act – PLAP enzyme activators, biochemical, luminescence, HTS | Alkaline phosphatase, placental type (Homo sapiens), P05187 | purified PLAP enzyme, luminescent substrate read-out; hits give high values | activation fold at 20 µM | hit rate 1.2% among 96,000; in the data active = activation fold above about 2
CYP2C19 activ – human CYP2C19 activators, primary screen, biochemical, luminescence | Cytochrome P450 2C19 (Homo sapiens), P33261 | recombinant CYP2C19, luciferin-H EGE luminescence; hits give high values; 0 = fully inhibited enzyme, 1 = untreated enzyme | activation factor at 5 µM | 96,000 tested, under 10 active;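 active = activation factor of at least 2 at 5 µM in the primary screen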;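 note: 0 = wells with 2.5 mM tranylcypromine and 1 = vehicle-only wells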
The depositor's hits bear a star. Shown are actives, neighbours in structure and some others; about 31% of the full set was active somewhere.

How did CC(C)(C#N)NC(=O)c1ccco1 do in these assays?
CYP2C9 activ: 1; CYP2C19 inh: -3.1; CYP2C9 inh: 3.8; PLAP act: 1; CYP2C19 activ: 1

What do the screens show for `c1ccc(CSc2nnnn2-c2cccc3ccccc23)nc1`?
CYP2C9 activ: 2.3*; CYP2C19 inh: 44.0; CYP2C9 inh: -134.9; PLAP act: 0.7; CYP2C19 activ: 0.6

How did COc1ccc(S(=O)(=O)NCCOc2ccccc2)cc1OC do in these assays?
CYP2C9 activ: 2.9*; CYP2C19 inh: 100.0*; CYP2C9 inh: -185.7; PLAP act: 1; CYP2C19 activ: 0

How did O=C(CC(C(=O)O)N1CCOCC1)Nc1ccc(Cl)cc1 (stereo unspecified) do in these assays?
CYP2C9 activ: 1.3; CYP2C19 inh: -11.7; CYP2C9 inh: -27.8; PLAP act: 1; CYP2C19 activ: 1.1

How did O=c1[nH]n(CC2COC3(CCCCC3)O2)c(=O)c2ccccc12 (stereo unspecified) do in these assays?
CYP2C9 activ: 0.5; CYP2C19 inh: 75.8*; CYP2C9 inh: 47.3; PLAP act: 1.4; CYP2C19 activ: 0.2

Results for O=C(CC1C(=O)NCCN1C(=O)Nc1ccccc1)Nc1cccc(C(F)(F)F)c1 (stereo unspecified) ?
CYP2C9 activ: 0.7; CYP2C19 inh: 16.7; CYP2C9 inh: 34.5; PLAP act: 0.9; CYP2C19 activ: 0.8

How did COc1ccc(C(=O)c2c[nH]c3ccccc23)cc1 do in these assays?
CYP2C9 activ: 0.6; CYP2C19 inh: 40.7; CYP2C9 inh: 42.4; PLAP act: 0.8; CYP2C19 activ: 0.6

How did CC(C)c1ccc(/C=c2\sc3nc(-c4ccncc4)nn3c2=O)cc1 do in these assays?
CYP2C9 activ: 0.4; CYP2C19 inh: 27.2; CYP2C9 inh: 57.8*; PLAP act: 1.3; CYP2C19 activ: 0.7

Results for CCN(CC)S(=O)(=O)c1ccc2c3c(cccc13)C(=O)N2 ?
CYP2C9 activ: 0.9; CYP2C19 inh: 88.8*; CYP2C9 inh: 6.9; PLAP act: 1.1; CYP2C19 activ: 0.1

How did CN1CCN(S(=O)(=O)c2ccc(-c3ccccc3)cc2)CC1 do in these assays?
CYP2C9 activ: 0.8; CYP2C19 inh: 44.0; CYP2C9 inh: 24.9; PLAP act: 0.9; CYP2C19 activ: 0.6

How did COc1ccc2cc(S(=O)(=O)N3CCOCC3)ccc2c1 do in these assays?
CYP2C9 activ: 0.9; CYP2C19 inh: 79.3*; CYP2C9 inh: 13.7; PLAP act: 1.1; CYP2C19 activ: 0.2

How did CCN(CC)CCCNC(=O)C1c2cc(OC)c(OC)cc2C(=O)N(C)C1c1cccs1 (stereo unspecified) do in these assays?
CYP2C9 activ: 0.8; CYP2C19 inh: 74.5*; CYP2C9 inh: 19.1; PLAP act: 1.3; CYP2C19 activ: 0.3

Results for COc1ccc(N(CC(=O)NN=C2CCCC2)S(=O)(=O)c2ccccc2)cc1 ?
CYP2C9 activ: 0.8; CYP2C19 inh: 51.4*; CYP2C9 inh: 20.7; PLAP act: 1.1; CYP2C19 activ: 0.5

What do the screens show for `CN(CC(=O)NCc1cccs1)S(=O)(=O)c1cccc2nsnc12`?
CYP2C9 activ: 1.2; CYP2C19 inh: 82.6*; CYP2C9 inh: -24.7; PLAP act: 1; CYP2C19 activ: 0.2

Results for CCOC(=O)CCCCC(=O)c1[nH]c(=O)[nH]c1CSc1nc(C)cc(=O)[nH]1 ?
CYP2C9 activ: 0.9; CYP2C19 inh: 3.1; CYP2C9 inh: 8.3; PLAP act: 2.2*; CYP2C19 activ: 1

What do the screens show for `O=C1CC(c2ccco2)CC2=C1C(c1ccccc1)n1nc(C(F)(F)F)nc1N2` (stereo unspecified)?
CYP2C9 activ: 0.4; CYP2C19 inh: 30.0; CYP2C9 inh: 62.1*; PLAP act: 1.2; CYP2C19 activ: 0.7

Results for O=C(c1cccnc1NCc1ccc(F)cc1)N1CCOCC1 ?
CYP2C9 activ: 0.9; CYP2C19 inh: 14.6; CYP2C9 inh: 7.8; PLAP act: 1; CYP2C19 activ: 0.9

What do the screens show for `COc1ccc(CCNS(=O)(=O)c2ccccc2)cc1OC`?
CYP2C9 activ: 0.7; CYP2C19 inh: 33.9; CYP2C9 inh: 32.8; PLAP act: 0.9; CYP2C19 activ: 0.7

How did O=C(CSc1nnc(-c2cccnc2)n1Cc1ccccc1)N1CCOCC1 do in these assays?
CYP2C9 activ: 1.1; CYP2C19 inh: -15.7; CYP2C9 inh: -10.4; PLAP act: 1; CYP2C19 activ: 1.2

Results for O=C(c1ccc(Br)cc1)N(C1=NCCCCS1)c1ccccc1 ?
CYP2C9 activ: 1.1; CYP2C19 inh: 13.7; CYP2C9 inh: -6.4; PLAP act: 1; CYP2C19 activ: 0.9

How did Cn1cccc1CC(=O)N/N=C\c1cccs1 do in these assays?
CYP2C9 activ: 0.9; CYP2C19 inh: 21.3; CYP2C9 inh: 8.8; PLAP act: 1; CYP2C19 activ: 0.8

What do the screens show for `CCOC(=O)CSC1=C(C#N)C(c2ccc(C)s2)CC(=O)N1` (stereo unspecified)?
CYP2C9 activ: 0; CYP2C19 inh: 71.6*; CYP2C9 inh: 95.5*; PLAP act: 0.9; CYP2C19 activ: 0.3

Results for CC(C)(C)n1nc2c(c1NC(=O)Cc1ccc(F)cc1)CSC2 ?
CYP2C9 activ: 0.3; CYP2C19 inh: 64.1*; CYP2C9 inh: 67.9*; PLAP act: 1.5; CYP2C19 activ: 0.4

What do the screens show for `O=C(CN1CCN(C(=O)c2c(F)cccc2F)CC1)Nc1ccccc1F`?
CYP2C9 activ: 0.9; CYP2C19 inh: 24.7; CYP2C9 inh: 8.4; PLAP act: 1; CYP2C19 activ: 0.8

How did O=S1(=O)CC(N2CCCCC2)C(N2CCCCC2)C1 (stereo unspecified) do in these assays?
CYP2C9 activ: 1; CYP2C19 inh: -0.5; CYP2C9 inh: 4.1; PLAP act: 1.1; CYP2C19 activ: 1

How did CCC(NC(=O)NCc1cccnc1)(C(F)(F)F)C(F)(F)F do in these assays?
CYP2C9 activ: 0.3; CYP2C19 inh: 87.0*; CYP2C9 inh: 72.6*; PLAP act: 1; CYP2C19 activ: 0.1

What do the screens show for `COC(=O)Cc1c(C)c2ccc(OC(=O)c3ccccc3)cc2oc1=O`?
CYP2C9 activ: 1.1; CYP2C19 inh: 0.1; CYP2C9 inh: -9.2; PLAP act: 0.9; CYP2C19 activ: 1

Results for Cc1ccc(-c2csc(N(CCc3ccccc3)C(=O)COc3ccccc3)n2)cc1 ?
CYP2C9 activ: 0; CYP2C19 inh: 61.5*; CYP2C9 inh: 98.5*; PLAP act: 0.9; CYP2C19 activ: 0.4

How did CCCC1S/C(=N/N=C/c2ccc(C)cc2)N(Cc2ccc(OC)cc2)C1=O (stereo unspecified) do in these assays?
CYP2C9 activ: 0.9; CYP2C19 inh: -9.6; CYP2C9 inh: 5.0; PLAP act: 0.9; CYP2C19 activ: 1.1

Results for CS(=O)(=O)N(CC(=O)NCC1CCCO1)c1ccc(Cl)c(Cl)c1 (stereo unspecified) ?
CYP2C9 activ: 1.1; CYP2C19 inh: 41.7; CYP2C9 inh: -8.4; PLAP act: 0.8; CYP2C19 activ: 0.6
